Values joined by “and” are separate entries in the source; they are usually repeats but may differ in a detail not shown here. Equal values may be shown once. Inconclusive results are not listed. A structure can be active in one record and inactive in another. Active and inactive are the calls of the source. Unless noted, the call rests on the fitted dose curve; in most records, active means well fitted curve in the direction sought with a large enough effect in the repeat runs; inconclusive means weak or mixed curves; inactive means no such curve, though single readings can be large; an effect the other way counts as inactive or inconclusive.
Key:
[1] = qHTS assay to identify small molecule antagonists of the androgen receptor (AR) signaling pathway using the MDA cell line in the presence of 0.5 nM R1881 - cell viability counter screen (AID 1259242); further: nearly all actives have a fitted effect of over 45% in size; further: potency means the concentration at half of the fitted maximal effect
Summary of the method: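 Cells seeded at 3,000/well and allowed 5 hr at 37C, 0% CO2 before compound transfer and R1881 (0.5 nM final) addition; 16 hr later, live-cell protease fluorescence indicated cytotoxicity.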

[2] = biological target: Estrogen receptor (Homo sapiens) (UniProt P03372); test: qHTS assay to identify small molecule antagonists of the estrogen receptor alpha (ER-alpha) signaling pathway using the BG1 cell line in the presence of 0.1 nM 17-beta-estradiol (AID 1259244); further: nearly all actives have a fitted effect of over 50% in size; further: potency means the concentration at half of the fitted maximal effect
Summary of the method: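 Luciferase signal from VM7Luc4E2 ERE-reporter cells, co-dosed with test compound and 0.1 nM final 17beta-estradiol for 22 h, read with ONE-Glo.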

[3] = qHTS assay to identify small molecule HDAC inhibitors (AID 1259364);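 further: wild-type HCT-116 cells with endogenous class I/II HDAC activity; top concentration of the series differs between compounds; nearly all actives have a fitted effect of over 45% in size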
Summary of the method: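 HCT-116 wt cells, 1,500/well, overnight attach. Compounds (DMSO) 2 h, 37 °C. HDAC-Glo I/II, 30 min RT. Luminescence.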

[4] = qHTS assay to identify small molecule HDAC inhibitors - cell viability counter screen (AID 1259365); further: nearly all actives have a fitted effect of over 50% in size; further: potency means the concentration at half of the fitted maximal effect
Summary of the method: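 Cytotoxicity was gauged in wild-type HCT-116 cells after a brief 2hr treatment with DMSO-dissolved compounds at 37C and 5% CO2, using CellTiter-Glo luminescence developed for 30min at room temperature.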

[5] = qHTS assay to identify small molecule agonists of the sonic hedgehog signaling (Shh) pathway (AID 1259368; calls by dose curve;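 further: NIH/3T3-derived 3T3Gli1-Luc cells carrying a stable Gli1-driven firefly luciferase reporter; series mostly up to about 92 µM; nearly all actives have a fitted effect of over 15% in size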)
Summary of the method: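 Following a 24 hr incubation with DMSO-dissolved compounds at 37 C, 5% CO2, Gli1-Luc NIH/3T3-derived cells received luciferase reagent for 30 min at room temperature prior to luminescence measurement.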

[6] = qHTS assay to identify small molecule antagonists of the sonic hedgehog signaling (Shh) pathway (AID 1259369; calls by dose curve; further: nearly all actives have a fitted effect of over 45% in size; further: potency means the concentration at half of the fitted maximal effect)
Summary of the method: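 Read-out is luminescence from a firefly luciferase gene controlled by the Gli1 response element, in 3T3Gli1-Luc cells pre-incubated 4hr then exposed to compounds and conditioned medium for 24hr.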

[7] = qHTS assay to identify small molecule antagonists of the sonic hedgehog signaling (Shh) pathway - cell viability counter screen (AID 1259367); further: nearly all actives have a fitted effect of over 55% in size; further: potency means the concentration at half of the fitted maximal effect
Summary of the method: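 Cytotoxicity was assessed in parallel with Shh reporter activity by measuring live-cell protease fluorescence (CellTiter-Fluor) in NIH/3T3 cells stably carrying Gli1-Luc, treated with compound under conditioned medium stimulation for 23 hr plus 1 hr reagent incubation.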

[8] = qHTS assay to identify small molecule phospholipidosis (PLD) inducers (AID 1259344; active means well fitted curve in the direction sought with a large enough effect; an effect the other way counts as inactive or inconclusive)
Summary of the method: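 Cells (HepG2, 900 per well) attach for 4 h, receive LipidTOX Red and compound together, incubate 24 h at 37 C, are fixed 30 min with paraformaldehyde/Hoechst, then imaged at one site per well.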

[9] = qHTS assay to identify small molecule agonists of the sonic hedgehog signaling (Shh) pathway - cell viability counter screen (AID 1259366); further: nearly all actives have a fitted effect of over 50% in size; further: potency means the concentration at half of the fitted maximal effect
Summary of the method: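 Stable Gli1-Luc NIH/3T3 clone, 2,000 cells/well. Compound exposure 24hr at 37C. Read-out: CellTiter-Fluor fluorescence.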

Measured: Potency

Chain of Estrogen receptor (Homo sapiens) (P03372 whole entry, looked up): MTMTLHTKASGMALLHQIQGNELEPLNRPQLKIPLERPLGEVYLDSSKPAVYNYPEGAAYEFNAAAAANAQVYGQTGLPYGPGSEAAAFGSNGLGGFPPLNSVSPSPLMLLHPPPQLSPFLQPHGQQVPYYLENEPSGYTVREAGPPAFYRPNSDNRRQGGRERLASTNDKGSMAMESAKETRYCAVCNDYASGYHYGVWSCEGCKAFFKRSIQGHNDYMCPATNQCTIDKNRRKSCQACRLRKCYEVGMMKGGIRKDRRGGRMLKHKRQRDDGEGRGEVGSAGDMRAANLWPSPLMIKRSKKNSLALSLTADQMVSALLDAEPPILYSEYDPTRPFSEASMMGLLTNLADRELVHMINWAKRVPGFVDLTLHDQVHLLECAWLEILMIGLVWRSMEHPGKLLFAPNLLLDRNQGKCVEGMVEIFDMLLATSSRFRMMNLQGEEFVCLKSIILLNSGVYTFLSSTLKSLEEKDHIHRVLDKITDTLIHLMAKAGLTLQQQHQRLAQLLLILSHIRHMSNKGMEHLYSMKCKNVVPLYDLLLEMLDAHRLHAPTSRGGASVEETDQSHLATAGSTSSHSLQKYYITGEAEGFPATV

CCOCn1c(-c2ccc(Cl)cc2)c(C#N)c(Br)c1C(F)(F)F
inactive: [3] | [4] | [5]
active: [1] 5.45 µM | [2] 1.93 µM | [6] 0.611 µM

Cn1[nH]nnc1=S
not listed: [6] | [8] | [9]
inactive: all other assays above

Cc1cc(SCc2sc(-c3ccc(C(F)(F)F)c(F)c3)nc2C)ccc1OCC(=O)O
inactive: [1] | [2] | [4] | [5]

O=c1c(C2CC(c3ccc(-c4ccc(Br)cc4)cc3)Cc3ccccc32)c(O)sc2ccccc12 (stereo not given)
inactive: [1] | [3] | [4] | [7] | [5]
active: [2] 13.3 µM

O=C(O)COc1nc(Cl)c(Cl)cc1Cl
inactive: [1] | [2] | [4] | [7] | [5]

N#CCCC(Br)(C#N)CBr (stereo not given)
inactive: [1] | [2] | [3] | [4]
active: [7] 27.3 µM | [6] 21.7 µM

Nc1ccc(Sc2ccc(N)cc2)cc1
not listed: [2] | [6]
inactive: all other assays above

Clc1ccc(-c2ccc(Cl)c(Cl)c2Cl)c(Cl)c1Cl
not listed: [8] | [9]
inactive: all other assays above

S=C=Nc1cccc2ccccc12
inactive: [1] | [4] | [5]
active: [2] 19.1 µM | [9] 53.9 µM

Oc1ccc(C(=C(Cl)Cl)c2ccc(O)cc2)cc1
active: [2] 61 µM | [6] 9.67 µM
not listed: [8] | [9]
inactive: all other assays above

O=c1[nH]c2ccccc2n1C1CCN(CCCC(c2ccc(F)cc2)c2ccc(F)cc2)CC1
active: [2] 48.6 µM | [9] 27.3 µM
inactive: [4] | [7] | [5]
54.5 µM (active) and inactive: [1]

c1ccc(Nc2ccc3ccccc3c2)cc1
not listed: [3] | [8]
inactive: all other assays above

Cc1ccc(OP(=O)(Oc2ccccc2)Oc2ccccc2)cc1
active: [6] 17.5 µM
not listed: [8] | [9]
inactive: all other assays above

CC(=O)c1cc(C(C)(C)C)cc2c1CCC2(C)C
not listed: [3] | [8]
inactive: all other assays above

CCCCCCCCCCCCCCCC[N+](C)(C)C
active: [1] 38.6 µM | [6] 3.72 µM and 969 nM and 298 nM
54.5 µM (active) and inactive: [9]
61.1 µM (active) and inactive: [7]
not listed: [2]
inactive: all other assays above

OC(c1ccc(Cl)cc1)(c1ccc(Cl)cc1)C(Cl)(Cl)Cl
not listed: [4] | [8] | [9]
inactive: all other assays above

Clc1ccc(C(c2ccc(Cl)cc2)C(Cl)(Cl)Cl)cc1
48.9 µM (active) and inactive: [9]
not listed: [2] | [6]
inactive: all other assays above

O=c1ssc(Cl)c1Cl
active: [1] 54.5 µM | [9] 30.6 µM
inactive: [2] | [4] | [5]

CN(C)C1CSSSC1
inactive: [1] | [2] | [4] | [9] | [7]

CCOC(=O)OC1=C(c2cc(C)ccc2C)C(=O)NC12CCC(OC)CC2 (stereo not given)
active: [6] 17.2 µM
inactive: [1] | [2] | [4] | [9] | [7]

c1ccc2c(c1)[nH]c1cnccc12
not listed: [3] | [6] | [8]
inactive: all other assays above

N#C/C=C/C#N
not listed: [8] | [9]
inactive: all other assays above

Nc1ccc(Cc2ccc(N)c(Cl)c2)cc1Cl
active: [2] 59.1 µM | [7] 52.7 µM | [6] 21 µM
inactive: [1] | [4]

CC1(c2ccc(Oc3ccccc3)cc2)OC(=O)N(Nc2ccccc2)C1=O (stereo not given)
active: [1] 24.5 µM | [2] 8.69 µM | [6] 6.15 µM
inactive: [3] | [4]

CCCCCCCCCCCCCC[P+](CCCCCC)(CCCCCC)CCCCCC (tested in a mixture with another compound)
active: [1] 19.3 µM | [2] 3.86 µM | [4] 68.6 µM | [9] 13.7 µM | [6] 0.969 µM
inactive: [5]

CCCCCCCCCBr
not listed: [8] | [9]
inactive: all other assays above

O=[N+]([O-])c1cc(C(F)(F)F)c(Cl)c([N+](=O)[O-])c1Cl
active: [1] 27.3 µM | [2] 61.1 µM | [9] 13.7 µM | [7] 21.7 µM
inactive: [3]

COP(=O)(OC)SCn1c(=O)oc2cc(Cl)cnc21
not listed: [3] | [7] | [8]
inactive: all other assays above
